# Data reported in PubChem BioAssay (NCATS).
# Values joined by “and” are separate entries in the source; they are usually repeats but may differ in a detail not shown here. Equal entries are not always repeated. Inconclusive results are not listed. Entries that show only a call come without a potency. More than one record can exist for a structure, and the calls need not agree. Active and inactive are the calls of the source. Unless noted, the call rests on the fitted dose curve; in most records, active means well fitted curve in the direction sought with a large enough effect; inconclusive means small, poorly fitted or top-dose-only effect, or another doubt; inactive means no such curve, though single readings can be large; an effect the other way counts as inactive or inconclusive.
# What was measured:
# [1] = qHTS profiling of the MIPE4 collection as inhibitors of Plasmodium falciparum (DD2) proliferation (AID 743345; call rule not given here); conditions: P. falciparum Dd2 in erythrocytes, SYBR Green DNA, 72 h; at 28.5 µM (top of the series) unless noted
# How it was run: (§1)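 Erythrocytes infected with P. falciparum (0.3% parasitemia, 2.5% hematocrit) incubated with compounds 72 h at 37 C, 5% CO2. Lysis with saponin/Triton buffer containing SYBR Green I, overnight at room temperature in the dark; DNA fluorescence (485/535 nm) normalised to 0.29 uM artemisinin and DMSO.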
# [2] = qHTS profiling of the MIPE4 collection as inhibitors of Plasmodium falciparum (DD2) proliferation (Rep 2) (AID 743346; call rule not given here); conditions: P. falciparum Dd2 in erythrocytes, SYBR Green DNA, 72 h; at 28.5 µM (top of the series) unless noted
# How it was run: as §1
# [3] = qHTS profiling of the MIPE4 collection as inhibitors of Plasmodium falciparum (HB3) proliferation (AID 743347; call rule not given here); conditions: P. falciparum HB3 in erythrocytes, SYBR Green DNA, 72 h; at 28.5 µM (top of the series) unless noted
# How it was run: as §1
# [4] = High-throughput drug toxicity screening in the BPDCN cell line Cal-1 (AID 1224825; call rule not given here); conditions: Cal-1 BPDCN cell viability, qHTS; at 45.8 µM (top of the series) unless noted
# How it was run: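 500 Cal-1 cells/well, RPMI + glutamine + 10% FBS (phenol red-free); cpd added by pin tool; 48 h, 37C, 5% CO2; CTG 15 min RT, lumi read. Normalised: DMSO 100%, bortezomib 9.2 uM 0%.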
# [5] = qHTS assay for measurement of the activity of small molecule inhibitors on Zika virus induced Caspase-3 activity in human iPSC derived neural progenitor cells (hNPCs) (AID 1224857); further: nearly all actives have a fitted effect of over 65% in size; further: potency means the concentration at half of the fitted maximal effect
# How it was run: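 hNPCs seeded 350 cells/well, cultured 16–20 h; compounds added 1 h before ZIKV (2 FFU/cell), 37 C 6 h. Caspase-Glo 3/7 luminescence after 30 min RT; % inhibition from induction scaled to uninfected (0%) and infected (100%) wells.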
# [6] = qHTS assay for measurement of the activity of small molecule inhibitors on Zika virus induced Caspase-3 activity in human astrocytoma cells (AID 1224859)
# How it was run: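 Luminescence read-out (Caspase-Glo 3/7, 30 min RT) of caspase activity in SNB-19 cells infected 6 h with ZIKV, 2 FFU/cell, after 1 h compound pretreatment; % inhibition from induction normalised to uninfected (0%) and infected (100%) wells.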
# [7] = qHTS Screen of the MIPE 4.0 Collection Against Ewings Sarcoma (RDES) (AID 1259252); further: nearly all actives have a fitted effect of over 35% in size; further: potency means the concentration at half of the fitted maximal effect
# How it was run: (§2)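 CellTiter-Glo luminescence after 48 h compound exposure (titration) gave viability; percent activity used DMSO-treated cells as no inhibition and medium-only wells as full inhibition. Cells grown in RPMI/5% FBS, dosed 4 h post-seeding.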
# [8] = qHTS Screen of the MIPE 4.0 Collection Against Ewings Sarcoma (TC71) (AID 1259253); further: nearly all actives have a fitted effect of over 40% in size; further: potency means the concentration at half of the fitted maximal effect
# How it was run: as §2
# [9] = qHTS Screen of the MIPE 4.0 Collection Against Ewings Sarcoma (EW8) (AID 1259255); further: nearly all actives have a fitted effect of over 35% in size; further: potency means the concentration at half of the fitted maximal effect
# How it was run: as §2
# [10] = qHTS assay to identify small molecule inhibitors of chordoma cells - UCH-2 (AID 1259356)
# [11] = P-glycoprotein substrates identified in KB-3-1 adenocarcinoma cell line, qHTS therapeutic library screen (AID 1346986); conditions: KB-3-1 parental cells viability, CellTiter-Glo, 72 h; at 44.5 µM (top of the series); further: nearly all actives have a fitted effect of over 60% in size
# How it was run: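 Counter-screen: cherry-picked hits retested in the KB pair and in HEK-293 pcDNA/MDR-19 cells ± tariquidar. Primary screen used 72 h CellTiter-Glo viability in KB-3-1 and KB-8-5-11.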
# [12] = qHTS Screen of the MIPE 4.0 Collection Against Ewings Sarcoma (TC32) (AID 1259256); further: nearly all actives have a fitted effect of over 45% in size; further: potency means the concentration at half of the fitted maximal effect
# How it was run: as §2
# [13] = Identifying Small Molecule Inhibitors of Pancreatic Cancer Stem Cells (SN12C, Adherent) (AID 1259358);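 further: cell survival measured after 48 h of compound exposure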; further: potency means the concentration at half of the fitted maximal effect
# How it was run: (§3)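 Cytotoxicity read by CellTiter-Glo luminescence after 48 h compound exposure at 37C; percent activity scaled between DMSO-treated cells and cell-free wells. Spheroid formats used cells pre-formed 14 days in stem cell media on hydrogel.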
# [14] = Identifying Small Molecule Inhibitors of Pancreatic Cancer Stem Cells (SN12C, Spheroid) (AID 1259360); conditions: Potency: SN12C spheroid viability; further: potency means the concentration at half of the fitted maximal effect
# How it was run: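 After a 4 h attachment period, compounds were pinned into wells and cultures held 48 h under standard incubator conditions. Viability was then measured as CellTiter-Glo luminescence following 10 min at room temperature.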
# [15] = Identifying Small Molecule Inhibitors of Pancreatic Cancer Stem Cells (A278, Adherent) (AID 1259361); further: nearly all actives have a fitted effect of over 35% in size
# How it was run: as §3
# [16] = Identifying Small Molecule Inhibitors of Pancreatic Cancer Stem Cells (Panc1, Adherent) (AID 1259362); conditions: viability; further: potency means the concentration at half of the fitted maximal effect
# How it was run: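 Pre-formed 14-day tumor spheroids or adherent cells dosed and incubated 48 h, 37C, 5% CO2. Viability assessed by CellTiter-Glo.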
# [17] = qHTS assay to identify small molecule inhibitors of chordoma cells - UCH-1 (AID 1259355); further: nearly all actives have a fitted effect of over 55% in size
# How it was run: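 Seed 800 cells per well; incubate overnight at 37 C, 5% CO2. Add test compounds (15 concentrations), then the auranofin–topoisomerase-agent combination. Incubate 48hr, add CellTiter-Glo, wait 30min, read luminescence.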
Structure (SMILES),"parasite growth remaining, % of DMSO control (lower = more inhibition) [1] [%]","parasite growth, % of control (lower = inhibition) [2] [%]","growth, % of control [3] [%]",viability (% of control) [4] [%],Potency [5],Potency [6],Potency [7],Potency [8],Potency [9],Potency [10],outcome [11],Potency [12],Potency [13],Potency [14],IC50 (viability decrease) [15],Potency [16],Potency [17]
COc1ccc(-c2ccc3cc(C(=O)O)ccc3c2)cc1C12CC3CC(CC(C3)C1)C2,98.8,58.3,111,112,inactive,inactive,2.09 µM (active),2.96 µM (active),inactive,inactive,inactive,–,–,–,–,–,–
CCn1cc(C(=O)O)c(=O)c2cc(F)c(N3CCNCC3)cc21,–,–,–,104,inactive,inactive,inactive,inactive,inactive,inactive,inactive,inactive,–,–,–,–,–
CNCC[C@H](Oc1cccc2ccccc12)c1cccs1,7.89,14.2,3.44,39.6,inactive and 23.5 µM (active),inactive,2.35 µM (active),2.64 µM (active),–,inactive,–,5.26 µM (active),–,–,–,–,–
CCN(CC)CCn1c(=O)c(Cc2ccc(OC)cc2)nc2ccccc21,46.8,28.1,149,94.1,inactive,inactive,inactive,inactive,inactive,–,inactive,–,inactive,inactive,inactive,–,–
COC(=O)Nc1nc2ccc(S(=O)c3ccccc3)cc2[nH]1 (centres undefined),82.8,68.5,104,22.2,inactive,inactive,11.8 µM (active),18.7 µM (active),13.2 µM (active),–,–,11.8 µM (active),–,–,–,–,–
COc1cc2ncnc(Nc3cccc(Cl)c3)c2cc1OC,27,24.1,4.11,39.5,inactive,inactive,0.118 µM (active),4.18 µM (active),–,–,–,–,–,–,–,–,–
CC(C)C1CCC(C(=O)N[C@H](Cc2ccccc2)C(=O)O)CC1 (some centres undefined),118,109,85.4,99.1,inactive,inactive,inactive,inactive,inactive,inactive,–,inactive,–,–,–,–,–
Nc1nc(N)c2nc(CNc3ccc(C(=O)NC(CCC(=O)O)C(=O)O)cc3)cnc2n1 (centres undefined),7.65,21,–,9.27,inactive,inactive,0.0166 µM (active),0.0132 µM (active),–,–,–,0.0332 µM (active),–,–,–,–,–
CC(C)C[C@H](NC(=O)[C@H](CCc1ccccc1)NC(=O)CN1CCOCC1)C(=O)N[C@@H](Cc1ccccc1)C(=O)N[C@@H](CC(C)C)C(=O)[C@@]1(C)CO1,7.08,9.09,6.02,3.67,inactive,inactive,0.0187 µM (active),0.0372 µM (active),0.0132 µM (active),–,–,0.0148 µM (active),0.0372 µM (active),0.0372 µM (active),0.0023 µM (active),0.0264 µM (active),–
COc1cc(NS(=O)(=O)c2ccc(N)cc2)nc(OC)n1,96.8,87.6,91,104,inactive,inactive,inactive,inactive,inactive,–,inactive,–,–,–,–,–,inactive
CCOC(=O)c1ccc(C#Cc2ccc3c(c2)C(C)(C)CCS3)nc1,83.8,29.1,50.6,47,inactive,inactive,inactive,inactive,inactive,inactive,–,inactive,–,–,–,–,inactive
CCCCCCNC(=O)n1cc(F)c(=O)[nH]c1=O,32,30.5,–,33.8,inactive,inactive,13.2 µM (active),8.33 µM (active),–,inactive,–,18.7 µM (active),–,–,–,–,inactive
O=c1oc2c(O)c(O)cc3c(=O)oc4c(O)c(O)cc1c4c23,7.22,5.89,6.72,131,inactive,inactive,inactive,inactive,inactive,–,–,inactive,–,–,–,–,–
O=C(N[C@H](CO)[C@H](O)c1ccc([N+](=O)[O-])cc1)C(Cl)Cl,100,83.1,105,116,inactive,inactive,inactive,inactive,–,inactive,inactive,–,–,–,–,–,–
Cn1c(=O)c2c(ncn2CC(O)CO)n(C)c1=O (centres undefined),88.3,96.6,–,100,inactive,inactive,inactive,inactive,inactive,inactive,inactive,–,–,–,–,–,inactive
Cc1oc(=O)oc1CN1CCN(c2cc3c(cc2F)c(=O)c(C(=O)O)c2n3C(C)S2)CC1 (centres undefined),12.9,9.67,–,103,inactive,inactive,inactive,inactive,inactive,–,inactive,–,–,–,–,–,–
COc1ccc2c(c1)c(CC(=O)OCC(=O)O)c(C)n2C(=O)c1ccc(Cl)cc1,104,68.6,–,119,inactive,inactive,inactive,inactive,–,–,–,–,–,–,–,–,–
